Sfp inh – qHTS Assay for Inhibitors of Bacillus subtilis Sfp phosphopantetheinyl transferase (PPTase); 4'-phosphopantetheinyl transferase ffp (Bacillus subtilis), Q9F4F7; Biochemical Sfp PPTase activity, qHTS; Potency, µM, for the others: largest response in the series, negative = inhibition, most hits filed as inhibitors; hit rate 3.5% among 310,000;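 also: the enzyme is Sfp with the accession as filed and its product quenches rhodamine fluorescence; 0% = enzyme reaction without inhibitor and -100% = no enzyme wells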
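Compounds were incubated with enzyme (final 15 nM) for 15 min at room temperature before substrate addition started the reaction. Fluorescence at 525 nm excitation, 598 nm emission was recorded immediately and after 30 minutes.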
JMJD2A Tudor – qHTS Assay for Inhibitors of JMJD2A-Tudor Domain; AlphaScreen JMJD2A-Tudor / H3K4me3 peptide binding; Potency, µM (highest dose often 114 µM), for the others: top-dose activity change, negative = inhibition, hits mostly inhibitors; hit rate 4.4% among 390,000; Lysine-specific demethylase 4A (Homo sapiens), O75164; also: % is scaled to controls: 0 for no effect and ±100 for the full control effect; nearly all actives have a fitted effect of over 50% in size
BAZ2B inh – qHTS Assay for Inhibitors of BAZ2B; Potency, µM (doses to about 114 µM), for the others: at the highest dose activity change, negative = inhibition, most hits filed as inhibitors; AlphaScreen BAZ2B-H3K14Ac peptide displacement; AID 504333, 2011; Bromodomain adjacent to zinc finger domain protein 2B (Homo sapiens), Q9UIF8; hit rate 4.4% among 360,000; also: % is scaled to controls: 0 for no effect and ±100 for the full control effect; nearly all actives have a fitted effect of over 60% in size
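Multi-concentration screen (max 110 uM) measuring displacement of acetylated histone H3 peptide from BAZ2B by AlphaScreen, using 50 nM protein, 50 nM peptide and 10 ug/mL streptavidin donor plus Ni-chelate acceptor beads.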
HP1b chromo inh – HTS for Inhibitors of HP1-beta Chromodomain Interactions with Methylated Histone Tails; Chromobox protein homolog 1 (Homo sapiens), P83916; AlphaScreen HP1-beta / biotin-H3K9me3 peptide binding; Potency, µM (titrated, usually from 114 µM), without a hit: top-dose activity change, negative = inhibition, usual class: inhibitors; hit rate 0.56% among 390,000; AID 540317, 2011; also: nearly all actives have a fitted effect of over 70% in size
Target sequence (P83916 whole entry, looked up): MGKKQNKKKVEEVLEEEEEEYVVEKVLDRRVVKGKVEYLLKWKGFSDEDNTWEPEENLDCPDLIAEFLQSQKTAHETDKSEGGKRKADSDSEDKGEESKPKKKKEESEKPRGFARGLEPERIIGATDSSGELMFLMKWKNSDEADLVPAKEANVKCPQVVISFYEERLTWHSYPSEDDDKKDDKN
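HP1-beta protein (50 nM final) preincubated 30 min at room temperature with biotinylated H3(1-18)K9me3 peptide (50 nM) in PBS pH 7.4, 0.01% Tween-20, then compound added for 30 min. AlphaScreen streptavidin donor/nickel chelate acceptor beads (10 ug/mL final), 30 min dark, luminescence read.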
L3MBTL1 block – qHTS Assay for the Inhibitors of L3MBTL1 | Potency, µM (top dose mostly 57.1 µM), for the others: top-dose activity, negative = inhibition, hits mostly inhibitors | AlphaScreen L3MBTL1–H3K9me1 peptide binding | Lethal(3)malignant brain tumor-like protein 1 (Homo sapiens), Q9Y468 | hit rate 0.66% among 230,000; also: % is scaled to controls: 0 for no effect and ±100 for the full control effect; nearly all actives have a fitted effect of over 60% in size
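AlphaScreen proximity signal between nickel-chelate acceptor and streptavidin donor beads (final 10 ug/mL) reports binding of 50 nM L3MBTL1 to 75 nM biotin-H3 K9me1 peptide; complex incubated with compounds 30 min at room temperature; cefsulodin titration as control.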
G9a block – qHTS Assay for Inhibitors of Histone Lysine Methyltransferase G9a | G9a H3K9 monomethylation, AlphaScreen, 2 h | hit rate 8.8% among 350,000 | Histone-lysine N-methyltransferase EHMT2 (Homo sapiens), Q96KQ7 | Potency, µM (series often up to 102 µM), for inactives: at the highest dose activity, negative = inhibition, most hits filed as inhibitors; also: % is scaled to controls: 0 for no effect and ±100 for the full control effect; nearly all actives have a fitted effect of over 75% in size
Target sequence (Q96KQ7 913-1193 limits assumed): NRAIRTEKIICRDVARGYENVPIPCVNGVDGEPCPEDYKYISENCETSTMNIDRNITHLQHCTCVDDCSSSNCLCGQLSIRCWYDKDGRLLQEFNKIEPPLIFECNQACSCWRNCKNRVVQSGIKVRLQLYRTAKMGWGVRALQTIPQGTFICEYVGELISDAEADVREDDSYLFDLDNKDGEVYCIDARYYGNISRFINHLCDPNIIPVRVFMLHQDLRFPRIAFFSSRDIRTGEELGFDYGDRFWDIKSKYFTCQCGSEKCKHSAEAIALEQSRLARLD
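AlphaScreen detection with an anti-monomethyl H3K9 antibody quantified product after a 2 h room-temperature reaction containing 500 nM biotinylated H3K9 peptide, 20 µM SAM and 20 nM enzyme, which had been preincubated 15 min with compound.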
* marks the source's active call; other numbers are inactive results; ! = a repeat was not active; [ ] = remark or other dose. In the library only some 12% were active in any assay of this set; here they are far more common. Calls follow the shape of the dose curve; as a rule, active = well fitted curve in the direction sought with a large enough effect; inconclusive = small, poorly fitted or top-dose-only effect, or another doubt; inactive = no such curve, though single readings can be large; an effect the other way counts as inactive or inconclusive. Potency is read from the fitted curve at half-maximal effect.

Screening N[C@H](CCC(=O)NCC(=O)O)C(=O)O returned Sfp inh -3% and G9a block 36%[59 µM].
For Cc1cccn2cc(COc3ccc(-c4ccccc4)cc3)nc12 the results were Sfp inh 35µM*, JMJD2A Tudor -25%, BAZ2B inh inconclusive, HP1b chromo inh -4% and G9a block -2%[59 µM].
For COc1ccc(Cl)cc1NC(=O)CCN1CCN(C)CC1 the results were Sfp inh 7%, JMJD2A Tudor -17%, BAZ2B inh inconclusive, HP1b chromo inh 5% and G9a block 19%[12.7 µM].
Screening O=C(COc1ncnc2ccccc12)N1CCN(c2ccccc2)CC1 returned Sfp inh 8%, JMJD2A Tudor -18%, BAZ2B inh -17%, HP1b chromo inh 7% and G9a block 50µM*.
Screening O=C(CCCOc1ccccc1)N1CCN(c2ccccc2)CC1 returned Sfp inh 7%, JMJD2A Tudor -20%, BAZ2B inh -3%, HP1b chromo inh 13% and G9a block 0%.
For Cc1c(NC(=S)N/N=C/c2ccc(Br)cc2)c(=O)n(-c2ccccc2)n1C the results were Sfp inh 18%, JMJD2A Tudor -9%, BAZ2B inh -18%, HP1b chromo inh 22% and G9a block -47%.
Screening CNC(=O)N(O)C1N(/N=C/c2ccc(C)cc2)C(=S)SC1(C)C (stereo not drawn) returned Sfp inh -7%, JMJD2A Tudor -10%, BAZ2B inh -15%, HP1b chromo inh 20% and G9a block 12%.
For O=C(CN1CCN(c2ncccn2)CC1)NCc1ccccc1 the results were Sfp inh 21%, JMJD2A Tudor -13%, BAZ2B inh 10%, HP1b chromo inh 37% and G9a block 56µM*.
For CCOC(=O)C1=C(C)Nc2nc(=S)[nH]n2C1c1ccc(Cl)cc1 (stereo not drawn) the results were Sfp inh 7.9µM*, JMJD2A Tudor 16µM*, BAZ2B inh -29%, HP1b chromo inh inconclusive, L3MBTL1 block -10% and G9a block 1.3µM*.
For COc1ccc(C(=O)Nc2nnc(S(=O)(=O)N3CCC(C)CC3)s2)cc1OC the results were Sfp inh 7%, JMJD2A Tudor inconclusive, BAZ2B inh inconclusive, HP1b chromo inh 26% and G9a block 13µM*!.
N#Cc1c2n(c(=S)n(-c3ccccc3[N+](=O)[O-])c1=O)CCCCC2 was read as Sfp inh inconclusive, JMJD2A Tudor inconclusive, HP1b chromo inh -7%, L3MBTL1 block 10% and G9a block 40µM*.
Cn1c(-c2ccccc2)cnc1NCc1ccccc1O was read as JMJD2A Tudor 28µM*, BAZ2B inh 50µM*, HP1b chromo inh inconclusive and G9a block 10µM*.
`Cn1c(=O)c2cc(S(=O)(=O)NC(C(=O)N3CCCCCC3)c3ccccc3)ccc2n(C)c1=O` (stereo not drawn) gave Sfp inh -4%, JMJD2A Tudor -3%, BAZ2B inh 14%, HP1b chromo inh 77% and G9a block 45µM*.
CC(C)c1cc2c(s1)c1cnn(Cc3ccccc3F)c(=O)c1n2C was read as JMJD2A Tudor -21%.
`O=c1c2ccccc2sn1-c1cc(S(=O)(=O)N2CCOCC2)ccc1N1CCOCC1` gave Sfp inh 0.71µM*, JMJD2A Tudor 4µM*, BAZ2B inh 3.5µM*, HP1b chromo inh 8.9µM* and L3MBTL1 block -5%.
`CCOc1[nH]c(/N=C/c2ccc(OC)cc2)c(C#N)c1C#N` gave JMJD2A Tudor 25µM* and HP1b chromo inh inconclusive.

Screening results (PubChem)
